# Test results reported in PubChem BioAssay.
# Active and inactive are the calls of the source. How the calls were made is not given here.
# Target: Pantothenate synthetase (Mycobacterium tuberculosis (strain ATCC 25618 / H37Rv)) (UniProt P9WIL5)
# Test: Recombinant Mtb pantothenate synthetase (PanC) inhibitors, coupled enzyme, confirmatory (AID 375);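 further: 0% = full reaction with vehicle and 100% = no enzyme background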
# Conditions: coupled enzyme assay; at 10 µM, stronger effect = higher value
# Chain of Pantothenate synthetase (Mycobacterium tuberculosis (strain ATCC 25618 / H37Rv)) (P9WIL5 whole entry, looked up): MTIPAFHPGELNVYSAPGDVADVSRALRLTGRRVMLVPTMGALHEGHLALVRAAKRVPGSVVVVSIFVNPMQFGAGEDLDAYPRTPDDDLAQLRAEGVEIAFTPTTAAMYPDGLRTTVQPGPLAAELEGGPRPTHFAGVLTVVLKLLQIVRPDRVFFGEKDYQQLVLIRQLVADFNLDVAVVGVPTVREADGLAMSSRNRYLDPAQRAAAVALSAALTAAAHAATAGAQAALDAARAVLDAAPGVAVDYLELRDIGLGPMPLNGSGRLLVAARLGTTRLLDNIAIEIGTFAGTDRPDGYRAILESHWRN
row,Structure (SMILES),inhibition
1,Cc1ccc(-c2ccc(/C=N/n3cnnc3)o2)cc1Cl,11% (inactive)
2,CCN1C(=O)CC(C(=O)Nc2ccc(F)cc2)SC1=Nc1ccc2c(c1)OCO2 (stereo not drawn),6% (inactive)
3,C/C(=N\O)C(=O)C(CN1CCCCC1)CN1CCCCC1,0% (inactive)
4,Cc1ccc(C)c(NC(=O)c2ccc3c(c2)N(Cc2ccc(F)cc2)C(=O)CS3=O)c1 (stereo not drawn),0% (inactive)
5,Cc1cc(C(=O)Nc2sc3c(c2C#N)CCCCC3)cs1,0% (inactive)
6,Cc1cc(/C=N/n2cnnc2)c(C)n1-c1ccc(Cl)cc1Cl,1% (inactive)
7,N#C/C(C(=O)N1CCOCC1)=C1/SC(Cc2ccccc2)C(=O)N1c1ccccc1 (stereo not drawn),0% (inactive)
8,CCOc1ccc2c(c1)c1nnc(SCC(=O)N3CCC(C)CC3)nc1n2C,1% (inactive)
9,Cc1nc2c(-c3ccccc3)c(C)nn2c(C)c1CCC(=O)O,0% (inactive)
10,O=C(CSc1nnnn1C1CCCC1)NCc1ccc2c(c1)OCO2,0% (inactive)
11,COc1cc(SC)ccc1C(=O)Nc1ccon1,0% (inactive)
12,CCOC(=O)c1[nH]c(C)c(C(=O)N2CCN(C(=O)c3ccco3)CC2)c1C,0% (inactive)
13,COC(=O)[C@H](CCSC)NC(=O)Nc1cc(C)ccc1C,0% (inactive)
14,O=C(O)c1cccc(COCC(F)(F)C(F)F)c1,0% (inactive)
15,CSc1nnc2c3ccccc3n(Cc3ccccc3)c2n1,7% (inactive)
16,COc1cccc(NC(=O)N2CCN(c3cccc(C)c3C)CC2)c1,0% (inactive)
17,CCC(CO)Nc1ncnc2c1cnn2-c1ccc(Cl)cc1 (stereo not drawn),6% (inactive)
18,CC(C)NC(=O)Nc1cccs1,9% (inactive)
